Source: PubChem BioAssay (National Center for Advancing Translational Sciences (NCATS))
Sampled rows, rich in hits. Any-hit rate of the full collection: about 2.8%.
POLB inh = qHTS Assay for Inhibitors of DNA Polymerase Beta | Pol beta primer extension/strand displacement, fluorescence kinetic | Potency, µM (titrated, usually from 114 µM), without a hit: at the top dose activity change, negative = inhibition, most hits filed as inhibitors | 1.3% of 340,000 active; also: potency is read from the fitted curve at half-maximal effect; % is scaled to controls: 0 for no effect and ±100 for the full control effect
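Pol beta (10 nM) was preincubated with compound for 15 min at room temperature. The reaction was then started with 50 nM substrate and read immediately and after a further 10 min at room temperature.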
Pol iota inh = qHTS for Inhibitors of Polymerase Iota; 1% of 390,000 active; DNA polymerase iota (Homo sapiens), Q9UNA4; Potency, µM (highest dose often 115 µM), inactives show at the highest dose activity, negative = inhibition, most hits filed as inhibitors; Pol iota fluorescent replication assay, 10 min; also: potency is read from the fitted curve at half-maximal effect
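Pol iota at 10 nM preincubated 15 min with compounds at room temperature; reaction started with fluorescent substrate, 50 nM final. Fluorescence read kinetically at 0 and 10 min; buffer-only wells as negative control.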
Pol eta inh-1 = qHTS for Inhibitors of Polymerase Eta | DNA polymerase eta (Homo sapiens), Q9Y253 | recombinant Pol eta, fluorescent DNA replication assay | Potency, µM (top dose mostly 114 µM), without a hit: at the top dose activity change, negative = inhibition, most hits filed as inhibitors | 1.2% of 390,000 active; also: potency is read from the fitted curve at half-maximal effect; % is scaled to controls: 0 for no effect and ±100 for the full control effect
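Pol eta at 10 nM preincubated with compounds 15 min at room temperature; reaction started with fluorescent substrate (50 nM final) and read kinetically at 0 and 10 min.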
WRN inhibitor = qHTS for Inhibitors of WRN Helicase; WRN helicase unwinding, fluorescent forked duplex, kinetic; Bifunctional 3'-5' exonuclease/ATP-dependent helicase WRN (Homo sapiens), Q14191; Potency, µM (series often up to 114 µM), for inactives: at the top dose activity change, negative = inhibition, hits mostly inhibitors; 0.46% of 360,000 active; AID 651768, 2012; also: potency is read from the fitted curve at half-maximal effect; % is scaled to controls: 0 for no effect and ±100 for the full control effect; nearly all actives have a fitted effect of over 55% in size
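Primary qHTS, 1536-well format. 20 nM WRN + compound, 15 min RT; start with 100 nM forked fluorophore/quencher duplex, 2 mM ATP (final); kinetic read ex 525/em 598 nm.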
PI5P4Ka inh = qHTS for Inhibitors of phosphatidylinositol 5-phosphate 4-kinase (PI5P4K); max response, %; AID 652105, 2013; Phosphatidylinositol 5-phosphate 4-kinase type-2 alpha (Homo sapiens), P48426; PI5P4Kalpha enzyme, ADP-Glo luminescence, 60 min; stronger effect = lower value; 1.2% of 330,000 active; active = max response of -50% or lower; inconclusive = between -30% and -50%; inactive = -30% or higher; also: value at the top dose of about 77 µM; % is scaled to controls: 0 for no effect and ±100 for the full control effect
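qHTS, 1536-well: enzyme/substrate mix, compound by pin tool, 5 microM ATP final; RT 60 min; ADP-Glo reagents 1 (45 min) then 2 (30 min); luminescence.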
Pol kappa inh-1 = qHTS for Inhibitors of Polymerase Kappa. DNA polymerase kappa (Homo sapiens), Q9UBT6. purified Pol kappa, fluorescent DNA synthesis assay, 10 min. Potency, µM (series often up to 107 µM), inactives show at the top dose activity, negative = inhibition, actives largely listed as inhibitors. 0.53% of 400,000 active. AID 588579, 2011; also: potency is read from the fitted curve at half-maximal effect; % is scaled to controls: 0 for no effect and ±100 for the full control effect
Target sequence (Q9UBT6 whole entry, looked up): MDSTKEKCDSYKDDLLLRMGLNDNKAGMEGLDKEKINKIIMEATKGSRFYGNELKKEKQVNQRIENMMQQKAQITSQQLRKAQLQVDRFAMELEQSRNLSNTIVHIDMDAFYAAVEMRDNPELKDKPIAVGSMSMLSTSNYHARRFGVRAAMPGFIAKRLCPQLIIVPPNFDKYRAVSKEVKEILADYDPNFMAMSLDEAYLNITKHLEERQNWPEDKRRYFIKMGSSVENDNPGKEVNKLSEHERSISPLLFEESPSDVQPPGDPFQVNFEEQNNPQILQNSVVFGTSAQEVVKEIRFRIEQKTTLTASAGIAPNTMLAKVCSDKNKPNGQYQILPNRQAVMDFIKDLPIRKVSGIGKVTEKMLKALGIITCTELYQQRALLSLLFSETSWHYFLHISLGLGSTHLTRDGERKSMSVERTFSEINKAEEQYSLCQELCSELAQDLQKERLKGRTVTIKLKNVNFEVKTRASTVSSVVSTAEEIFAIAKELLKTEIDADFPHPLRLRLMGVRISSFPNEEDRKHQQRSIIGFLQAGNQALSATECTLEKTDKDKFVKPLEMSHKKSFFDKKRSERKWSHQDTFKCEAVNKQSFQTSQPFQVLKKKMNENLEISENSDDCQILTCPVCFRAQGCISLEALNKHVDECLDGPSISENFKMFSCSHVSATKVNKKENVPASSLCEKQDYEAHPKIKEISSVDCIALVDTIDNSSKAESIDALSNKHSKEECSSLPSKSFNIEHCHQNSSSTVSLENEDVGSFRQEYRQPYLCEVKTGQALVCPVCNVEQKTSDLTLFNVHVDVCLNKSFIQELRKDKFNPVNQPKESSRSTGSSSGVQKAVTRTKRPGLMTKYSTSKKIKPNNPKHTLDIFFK
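First, compounds were pin-transferred onto 10 nM Pol kappa. After 15 min at room temperature, substrate was added to 50 nM final. Fluorescence was then measured kinetically at 0 and 10 min.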
GALK inh confirm = Confirmation Assay for Inhibitors of Human Galactokinase (GALK); shares compounds with Pol eta inh-1; purified GALK, Kinase-Glo ATP depletion luminescence; Potency, µM (doses to about 115 µM), without a hit: top-dose activity, negative = inhibition, usual class: inhibitors; 70% of 150 active; AID 2015, 2009
Redox cycling = Confirmatory Assay for Inhibitors of Human Galactokinase (GALK): Phenol-HRP redox assay counterscreen; Potency, µM (highest dose often 115 µM), inactives show top-dose activity change, negative = H2O2 signal, hits mostly inhibitors; shares compounds with Pol eta inh-1; Phenol red-HRP H2O2 redox cycling, absorbance 600 nm; 40% of 150 active
HEK293 tox = Secondary Assay for Inhibitors of Human Galactokinase (GALK): HEK-293 Cell Viability Assay; shares compounds with Pol eta inh-1; HEK-293 viability, ATP luminescence (CellTiter-Glo), 24/48 h; Potency, µM (series often up to 46.1 µM), inactives show top-dose activity change, negative = cytotoxicity, actives largely listed as inhibitors; 10% of 170 active; AID 2547, 2010; also: potency is read from the fitted curve at half-maximal effect; % is scaled to controls: 0 for no effect and ±100 for the full control effect
Pol kappa inh-2 = qHTS for Inhibitors of Polymerase Kappa: Confirmatory Assay for Cherry-picked Compounds; shares compounds with Pol eta inh-1; purified Pol-kappa, fluorescent strand-displacement substrate; Potency, µM, usual class: inhibitors; 76% of 920 active; AID 720501, 2013; also: potency is read from the fitted curve at half-maximal effect
Pol eta inh-2 = qHTS for Inhibitors of Polymerase Eta: Confirmatory Assay for Cherry-picked Compounds; Pol eta primer extension, TAMRA/BHQ fluorescence, 10 min; Potency, µM, actives largely listed as inhibitors; 64% of 2,600 active; shares compounds with Pol eta inh-1; also: potency is read from the fitted curve at half-maximal effect
* = called active by the depositor; ? = inconclusive; . = not tested or not shown; [ ] = dose if it differs, or a comment. Unless noted, calls follow the shape of the dose curve; as a rule, active = well fitted curve in the direction sought with a large enough effect; inconclusive = small, poorly fitted or top-dose-only effect, or another doubt; inactive = no such curve, though single readings can be large; an effect the other way counts as inactive or inconclusive.

SMILES | POLB inh | Pol iota inh | Pol eta inh-1 | WRN inhibitor | PI5P4Ka inh | Pol kappa inh-1 | Pol eta inh-2 | others
CC(=O)Nc1ccc2c(c1)nc(CCN1CCN(c3ccccn3)CC1)n2C | 16.1% | 47.4% | -7.6% | 4.4% | -7.5 | -3.8% | .
CC1(C)CCC2(C(=O)O)CC[C@]3(C)C(=CCC4[C@]5(C)CCC(O)C(C)(C)C5C(O)C[C@]43C)C2C1 (stereo partly specified) | . | . | . | . | . | -10.2%[60.1 µM] | .
CCOc1ccc(NS(=O)(=O)c2ccc3[nH]cc(C(=O)NCc4ccco4)c(=O)c3c2)cc1 | 22.4µM* | ? | 79.4µM* | . | . | -19.1% | . | Pol kappa inh-2=?
Cc1ccc(S(=O)(=O)NC(=O)c2ccc(-c3ccc(C)c4ccccc34)o2)cc1 | ? | ? | 31.6µM* | ? | ? | ? | ?
COC(=O)c1ccc(NS(=O)(=O)c2ccc3[nH]c(=O)oc3c2)cc1 | 35.5µM* | 44.7µM* | 25.1µM* | 5.0%[11.6 µM] | -7.9 | ? | ?
Cc1[nH]c2ccccc2c1/C=N/Nc1cccc(C(=O)O)c1 | ? | ? | 56.2µM* | -12.3% | -28.0 | ? | ?
COc1ccc(-c2nn(-c3ccccc3)cc2/C=C2/SC(=S)N(CCC(=O)O)C2=O)cc1 | 31.6µM* | ? | 22.4µM* | 50.1µM* | 1.9 | -33.8% | . | Pol kappa inh-2=16.8*
O=C(O)c1ccc(S(=O)(=O)Nc2ccc(O)c(Sc3nc4ccccc4s3)c2)cc1 | 22.4µM* | 15.8µM* | 35.5µM* | ? | ? | ? | ?
Cc1ccc(-c2nn(-c3ccccc3)cc2/C=C2\SC(=S)N(CC(=O)O)C2=O)cc1 | 5.0% | ? | ? | -3.8% | -6.7 | -0.6% | . | GALK inh confirm=42.1µM*;Redox cycling=6.1%;HEK293 tox=-0.6%
Cc1nnc(SCC2=C(C(=O)O)N3C(=O)C(NC(=O)c4cc(F)c(F)cc4Cl)C3SC2)s1 (stereo unspecified) | ? | ? | 20µM* | -6.2%[11.6 µM] | 1.6 | ? | 33.8*
CCn1nnnc1Sc1nc(C)nc2scc(-c3ccccc3)c12 | . | -19.8% | . | . | . | 6.7% | .
CCc1ccc(S(=O)(=O)Nc2cc(SCC(=O)O)c(O)c3ccccc23)cc1 | ? | 5.62µM* | 50.1µM* | 44.7µM* | ? | ? | ?
COc1cc(CCc2ccccc2)c(C(=O)O)c(O)c1C/C=C(/C)CCC=C(C)C | . | ? | 31.6µM* | ? | -2.0 | 79.4µM* | 84.9* | Pol kappa inh-2=?
COCc1cc(C)nc(OCC(=O)N/N=C/c2ccc(C)o2)c1C#N | 1.8% | -3.8% | -8.5% | 0.1% | 0.0 | -6.6% | .
O=C(O)c1cccc(-n2cccc2/C=C\[N+](=O)[O-])c1 | ? | ? | 20µM* | ? | -23.1 | 50.1µM* | 60.1*
Cc1ccc2nc(/C(C#N)=C/c3ccc(-c4ccccc4C(=O)O)o3)[nH]c2c1 | 22.4µM* | ? | 20µM* | -17.6%[11.6 µM] | ? | ? | . | Pol kappa inh-2=?
CCN(CC)CCNC(=O)c1ccc2c(=O)n3nc(Nc4ccccc4)sc3nc2c1 | 15.6% | -3.4% | 6.5% | . | . | -1.5%[60.1 µM] | .
O=C(CN(Cc1ccco1)C(=O)CNS(=O)(=O)c1ccc(Cl)cc1)NCc1ccco1 | 44.1% | -5.3% | -16.2% | -2.6%[57.1 µM] | 6.2 | 2.3% | .
CCOC(=O)c1ccc(-c2ccc(/C=C(\C#N)c3nc4ccc(C)cc4[nH]3)o2)cc1 | ? | 2.6% | . | . | . | -4.7% | .
COc1ccc(OC)c(C2CC(=O)Nc3c2c(=O)[nH]c2nc4ccccc4n32)c1 (stereo unspecified) | 33.5% | -17.5% | -1.6% | . | . | 8.7% | .
O=C1C2C3C=CC(CC3)C2C(=O)N1/N=C/c1ccc(O)c(O)c1 (stereo unspecified) | ? | ? | 3.98µM* | -15.3%[57.1 µM] | ? | ? | ?
O=C(C[N+]12CN3CN(CN(C3)C1)C2)c1ccc(Br)cc1 | . | -6.7% | . | . | . | -16.6% | .
Fc1ccc(C(c2nnnn2C2CCCC2)N(Cc2ccco2)CC2CCCO2)cc1 (stereo unspecified) | 0.7% | ? | -15.3% | -9.8% | 0.7 | -14.3% | .
O=C1c2ccccc2C(=O)N1/N=C/c1ccc(O)c(O)c1 | ? | ? | ? | -20.6%[11.6 µM] | -11.6 | ? | 60.1*
CCn1c(SCc2ccc(Cl)cc2Cl)nc2nc3c(cc2c1=O)CCCC3 | 82.4% | -0.6% | -11.2% | 6.9% | . | -0.3% | .
CCCCn1c(NC(=O)CC)c(C#N)c2nc3ccccc3nc21 | 2.3% | 22.4% | -16.8% | -12.5% | 4.0 | -5.6% | .
O=S(=O)(c1ccccc1)c1cc(O)ccc1O | ? | 47.5% | -17.8% | -14.6% | 11.5 | 2.2% | .
O=C(O)c1ccc(/C=C/c2nc3sc4c(c3c(=O)[nH]2)CCC4)cc1 | -10.6% | 14.1µM* | 22.4µM* | -35.9% | 0.8 | ? | ?
